This note sets out measurements from PubChem BioAssay (EPA / NIEHS).

The AC50 is the concentration giving half of the maximal activity seen.

Structures are written as SMILES. Inconclusive results are not listed. Some compounds were tested as several samples or in several runs, with calls that do not always agree. Activity calls are given as the source filed them. The calls were made as follows, unless noted: active = hit-call score of the fitted dose curve at least 0.9, where 1 is the maximum; inconclusive = response in the unintended direction; inactive = score below 0.9.

Read-out in test [1]: UDP glucuronosyltransferase (UGT1A1), UGT1A1 (gene 54658)
Nature of the test: LTEA_HepaRG_UGT1A1: Life Technologies and Expression Analysis (LTEA) Assay for UDP glucuronosyltransferase (UGT1A1) using HepaRG (AID 2283538; active = hit-call score of the fitted dose curve at least 0.9, where 1 is the maximum; inactive = score below 0.9). To be noted: mRNA level, 48 h; actives raise or lower the signal. In a few lines:
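Differentiated human HepaRG cells in serum-free induction medium were exposed in duplicate for 48 h to eight half-log concentrations up to 100 uM in 0.5% DMSO. UGT1A1 mRNA was quantified by TaqMan qRT-PCR, normalized to ACTB, GAPDH and POLR2A, and fitted bidirectionally against DMSO.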

Read-out in test [2]: UDP glucuronosyltransferase (UGT1A6), UGT1A6 (gene 54578)
Nature of the test: LTEA_HepaRG_UGT1A6: Life Technologies and Expression Analysis (LTEA) Assay for UDP glucuronosyltransferase (UGT1A6) using HepaRG (AID 2283539; active = hit-call score of the fitted dose curve at least 0.9, where 1 is the maximum; inactive = score below 0.9). To be noted: mRNA level, 48 h; actives raise or lower the signal. In a few lines: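 HepaRG, 48 h post-plating switch to serum-free induction medium; chemical 48 h, 100 uM top, half-log x8, duplicate, 0.5% DMSO. Phenobarbital 1mM induction control. UGT1A6 mRNA by TaqMan qRT-PCR; gain/loss fit vs DMSO.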

Read-out in test [3]: X-box binding protein 1 (XBP1), XBP1 (gene 7494)
Nature of the test: LTEA_HepaRG_XBP1: Life Technologies and Expression Analysis (LTEA) Assay for X-box binding protein 1 (XBP1) using HepaRG (AID 2283540; active = hit-call score of the fitted dose curve at least 0.9, where 1 is the maximum; inactive = score below 0.9). To be noted: mRNA level, 48 h; actives raise or lower the signal. In a few lines:
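Transcript levels of XBP1, measured by qRT-PCR and normalised to three housekeeping genes, were fitted bidirectionally relative to 0.5% DMSO controls. Human HepaRG cells received eight-point half-log dilutions from 100 uM for 48 h.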

The nature of test [4]: LTEA_HepaRG_LDH_cytotoxicity: Cytotoxicity Assessment in the Life Technologies and Expression Analysis (LTEA) Assay (AID 2283563).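 As to AC50: LDH activity released into spent culture medium as a marker of cell death.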 Put shortly: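 Cells were thawed and plated for 48 h. Medium was then replaced with serum-free induction medium. Chemicals (8 half-log points, maximum 100 uM, 0.5% DMSO) were added in duplicate for 48 h, after which spent medium was assayed for LDH.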

Test [5] is described as follows: TOX21_p53_BLA_p2_viability: Viability Assessment in the Tox21 HCT-116 p53 Agonism Beta-lactamase Assay, Phase 2 (AID 2283591).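 Also: compound exposure lasted 16 h at 37 °C; actives lower the ATP signal meaning cytotoxicity.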 Put shortly:
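HCT-116 p53-bla cells (4000/well) rested 5 h at 37C, then received compounds in DMSO (217-fold dilution) for 16 h at 37C, 5% CO2. After the CCF4 read, CellTiter-Glo was added; ATP luminescence was read after 30 min at room temperature.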

The target of test [6] is Cellular tumor antigen p53 (Homo sapiens) (UniProt P04637). Nature of the test: TOX21_p53_BLA_p2_ratio: Tox21 HCT-116 p53 Agonism Beta-lactamase Assay, Ratio, Phase 2 (AID 2283592). Put shortly: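 HCT116 p53-bla; 4000 cells/well; 5 h pre-incubation; cpd in DMSO, 217-fold dilution; 16 h 37C/5% CO2; CCF4-AM 2 h RT; Ex 405, Em 460/530 ratio; DMSO = baseline; positive fitting direction.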

A short description of test [7]: TOX21_p53_BLA_p4_viability: Viability Assessment in the Tox21 HCT-116 p53 Agonism Beta-lactamase Assay, Phase 4 (AID 2283597).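 Also: hits lower the luminescence signal meaning cytotoxicity.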 In a few lines:
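Cells plated, 5 h pre-incubation; DMSO compounds pinned (217-fold dilution); 16 h, 37C/5% CO2; CCF4-AM 2 h RT; CellTiter-Glo 30 min RT; luminescence read.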

The target in test [8] is Cellular tumor antigen p53 (Homo sapiens) (UniProt P04637). Nature of the test: TOX21_p53_BLA_p5_ratio: Tox21 HCT-116 p53 Agonism Beta-lactamase Assay, Ratio, Phase 5 (AID 2283599). Put shortly: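 HCT-116 cells carrying a p53-inducible beta-lactamase reporter were seeded at 4000 cells/well and dosed after 5 h with compound in DMSO (217-fold dilution). After 16 h at 37C, CCF4-AM substrate was added for 2 h, and the 460/530 nm emission ratio was scored as gain-of-signal versus DMSO.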

The nature of test [9]: Tanguay_ZF_120hpf_MORT_legacy: (Legacy) Oregon State University Tanguay Lab 120 Hour Post-fertilization zebrafish Assay for Mortality (AID 2283633).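 As to AC50: fitted as increase in binary mortality versus DMSO negative control.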 In a few lines:
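5D WT zebrafish, chorion removed 4 hpf; 1 embryo/well from 6 hpf; static exposure to 120 hpf, 28C, dark, sealed. Final DMSO 0.64%. Readout: binary mortality, brightfield, 24 + 120 hpf; DMSO as negative control.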

A short description of test [10]: Tanguay_ZF_120hpf_AXIS_legacy: (Legacy) Oregon State University Tanguay Lab 120 Hour Post-fertilization zebrafish Assay for Body Axis Malformation (AID 2283635).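 As to AC50: potency for an increased fraction of larvae scored with body axis malformation.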 In a few lines:
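Chorion is removed with pronase at 4 hpf, then single 6 hpf embryos are dosed (final DMSO 0.64%) and held statically at 28C in sealed, foil-covered plates. At 120 hpf body axis malformation is recorded as present or absent.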

Test [11] can be described thus: Tanguay_ZF_120hpf_SNOU_legacy: (Legacy) Oregon State University Tanguay Lab 120 Hour Post-fertilization zebrafish Assay for Snout Malformation (AID 2283637). Put shortly:
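Tropical 5D wild-type zebrafish embryos, dechorionated with pronase at 4 hpf, were exposed singly from 6 hpf to 120 hpf statically at 28C in 0.64% DMSO. Snout malformation was scored present/absent by brightfield microscopy, fitted against DMSO.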

The nature of test [12]: Tanguay_ZF_120hpf_JAW_legacy: (Legacy) Oregon State University Tanguay Lab 120 Hour Post-fertilization zebrafish Assay for Jaw Malformation (AID 2283638).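 As to AC50: active means more embryos with jaw malformation than DMSO controls.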 Put shortly:
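Steps: dechorionate 4 hpf embryos (pronase); plate 1/well at 6 hpf; add test chemical, 0.64% DMSO final; seal, cover, hold at 28C statically to 120 hpf; score jaw defect presence/absence microscopically. Dead embryos not scored.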

Test [13] in a line: Tanguay_ZF_120hpf_OTIC_legacy: (Legacy) Oregon State University Tanguay Lab 120 Hour Post-fertilization zebrafish Assay for Otic Vesicle Malformation (AID 2283639). In a few lines: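 Tropical 5D wild-type zebrafish embryos were exposed statically in sealed, foil-covered plates at 28C until 120 hpf, with 0.64% (vol/vol) DMSO final. Otic vesicle malformation was scored present/absent by brightfield microscopy, with DMSO as baseline.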

Test [14] is described as follows: Tanguay_ZF_120hpf_YSE_legacy: (Legacy) Oregon State University Tanguay Lab 120 Hour Post-fertilization zebrafish Assay for Yolk Sac Edema (AID 2283634).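 As to AC50: actives raise the incidence of yolk sac edema above the DMSO baseline.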 In a few lines: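 Dechorionate (pronase, 4 hpf) → place one 6 hpf embryo per well → static compound exposure, sealed and foil-covered, 28C, to 120 hpf → record yolk sac edema as present or absent. Final DMSO 0.64%.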

The nature of test [15]: Tanguay_ZF_120hpf_EYE_legacy: (Legacy) Oregon State University Tanguay Lab 120 Hour Post-fertilization zebrafish Assay for Eye Malformation (AID 2283636).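 Also: binary presence or absence of eye malformation scored by brightfield in 120 hpf larvae.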 In a few lines: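 Dechorionated wild-type Tropical 5D zebrafish embryos were exposed statically from 6 hpf, one per well, to 120 hpf at 28C in sealed, foil-covered plates with 0.64% DMSO. Eye malformation was scored present/absent by brightfield microscopy against DMSO controls.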

Test [16] is described as follows: TOX21_p53_BLA_p3_viability: Viability Assessment in the Tox21 HCT-116 p53 Agonism Beta-lactamase Assay, Phase 3 (AID 2283593).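 Also: cells exposed to compound for 16 h before reading.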 Put shortly: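 HCT-116 cells (4000/well) rested 5 h at 37C, then got DMSO compounds by pin tool (217-fold dilution) for 16 h at 37C, 5% CO2. After the bla read, CellTiter-Glo was added and luminescence read at 30 min, room temperature.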

Test [17] addresses Cellular tumor antigen p53 (Homo sapiens) (UniProt P04637). Nature of the test: TOX21_p53_BLA_p3_ratio: Tox21 HCT-116 p53 Agonism Beta-lactamase Assay, Ratio, Phase 3 (AID 2283596). In a few lines: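 HCT116 p53-bla cells (4000/well) given compound in DMSO (217-fold dilution) after 5 h, incubated 16 h at 37C. CCF4-AM substrate 2 h at room temperature; 460/530 nm emission ratio, gain fitted against DMSO.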

Test [18] is described as follows: TOX21_p53_BLA_p5_viability: Viability Assessment in the Tox21 HCT-116 p53 Agonism Beta-lactamase Assay, Phase 5 (AID 2283600). In a few lines: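 4000 cells/well; 5 h pre-incubation; DMSO compounds pin-transferred, 217-fold dilution; 16 h, 37C/5% CO2; CCF4-AM 2 h RT; CellTiter-Glo 30 min RT; luminescence.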
Test [19] can be described thus: ATG_XTT_Cytotoxicity: Cytotoxicity Assessment in the Attagene TRANS-FACTORIAL HepG2 Assay (AID 2283584). In a few lines: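 Cells: human HepG2, transiently transfected with MRTU reporter constructs. Exposure 24 h. Readout: XTT, cell number. Baseline/neg ctrl DMSO; loss-of-signal scored.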
Test [20] has as its target Cellular tumor antigen p53 (Homo sapiens) (UniProt P04637). Nature of the test: TOX21_p53_BLA_p4_ratio: Tox21 HCT-116 p53 Agonism Beta-lactamase Assay, Ratio, Phase 4 (AID 2283601). In a few lines: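 HCT116 cells carrying an inducible beta-lactamase reporter were plated at 4000 cells/well, rested 5 h, then exposed to compounds in DMSO (217-fold dilution) for 16 h at 37C. CCF4-AM substrate was loaded 2 h at room temperature; 460/530 nm emission ratio scored gain-of-signal versus DMSO.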

Cellular tumor antigen p53 (Homo sapiens), sequence (P04637 whole entry, looked up): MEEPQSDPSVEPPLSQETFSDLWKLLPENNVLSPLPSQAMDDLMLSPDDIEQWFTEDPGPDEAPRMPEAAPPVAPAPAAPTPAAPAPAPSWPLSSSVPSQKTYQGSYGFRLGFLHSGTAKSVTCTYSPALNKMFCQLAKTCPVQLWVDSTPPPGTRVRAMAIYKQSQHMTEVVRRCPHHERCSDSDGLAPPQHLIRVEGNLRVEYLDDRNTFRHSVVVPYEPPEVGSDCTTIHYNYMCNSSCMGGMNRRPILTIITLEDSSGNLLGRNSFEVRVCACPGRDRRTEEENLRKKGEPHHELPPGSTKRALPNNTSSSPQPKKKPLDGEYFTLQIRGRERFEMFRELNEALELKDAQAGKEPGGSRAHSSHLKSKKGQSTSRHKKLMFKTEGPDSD

For `CC(COc1ccc(Oc2ccccc2)cc1)Oc1ccccn1` (stereo not given), in [1], the AC50 was 8.3 µM (active). For the same compound, the compound was classed as inactive in test [2], in test [3], in test [4], in [5], in test [6] and in test [7]. Besides, the result in test [8], in [9], in test [10], in test [11], in test [12] and in test [13] was inactive.
For `CCCCOC(=O)[C@@H](C)Oc1ccc(Oc2ccc(C#N)cc2F)cc1`, in test [1], the concentration at half-maximal activity (AC50) was 49.8 µM (active). In addition, the call in test [2], in test [3], in [4], in [5], in test [6] and in test [7] was inactive. The result in [8], in test [9], in [14], in [10], in test [15] and in [11] was inactive. The outcome in test [12] was inactive.
In the case of `CC[C@H](C)[C@H]1O[C@]2(C=C[C@@H]1C)C[C@@H]1C[C@@H](C/C=C(\C)[C@@H](O[C@H]3C[C@H](OC)[C@@H](O[C@H]4C[C@H](OC)[C@@H](NC)[C@H](C)O4)[C@H](C)O3)[C@@H](C)/C=C/C=C3\CO[C@@H]4[C@H](O)C(C)=C[C@@H](C(=O)O1)[C@]34O)O2`, the concentration at half-maximal activity (AC50) was 12.7 µM (active) in test [1]; 12.5 µM (active) in [2]; 12.8 µM (active) in test [3]; 18.2 µM (active) in [4]; 13.5 µM (active) in test [5]; 59.1 µM (active) in [6]. The AC50 in [16] was 14.4 µM (active); in test [17] it was 54.1 µM (active); in test [7] it was 8.89 µM (active); in test [8], 56.9 µM (active); in test [18] it was 14.9 µM (active); in test [9], 5.52 µM (active). Also, the half-maximal activity concentration (AC50) in [14] is 0.247 µM (active). In addition, the compound was classed as inactive in test [10], in test [15], in test [11], in test [12] and in test [13].
Take `CCc1cnc(C2=NC(C)(C(C)C)C(=O)N2)c(C(=O)O)c1` (stereo not given): the result in test [1], in test [2], in test [3], in [4], in test [9] and in [14] was inactive. Besides, the call in [10], in [15], in [12] and in test [13] was inactive.
As to `CCC(=O)Nc1ccc(Cl)c(Cl)c1`, the AC50 in test [1] was 26.7 µM (active); in [6], 88 µM (active); in test [17], 72.7 µM (active). Also, the call in [2], in test [4], in test [19], in test [5], in test [6] and in [16] was inactive. In addition, the result in [17], in [7], in test [8], in test [18], in [9] and in [14] was inactive. Further, the outcome in test [10], in test [15], in [12] and in [13] was inactive.
On to `CCOC(=O)COc1cc(-c2nn(C)c(OC(F)F)c2Cl)c(F)cc1Cl`, for which the concentration at half-maximal activity (AC50) in test [1] was 50 µM (active). Moreover, the outcome in [2], in test [3], in test [4], in test [5], in test [16] and in test [17] was inactive. The outcome in test [7], in test [9], in test [14], in [10], in test [15] and in [12] was inactive. Further, the compound was classed as inactive in [13].
Take `C[Si](Cn1cncn1)(c1ccc(F)cc1)c1ccc(F)cc1`: the AC50 in test [1] was 66.3 µM (active); in test [2] it was 50 µM (active); in test [3] it was 90 µM (active); in [4], 33.4 µM (active); in [5], 23.1 µM (active); in test [7], 53 µM (active). Also, the half-maximal activity concentration (AC50) is 40.9 µM (active) in test [14]; 10.3 µM (active) in [10]; 46.9 µM (active) in test [15]; 13.4 µM (active) in test [12]; 12.7 µM (active) in test [13]. The outcome in test [5], in test [6], in [16], in test [17], in [7] and in test [8] was inactive. Also, the compound was called inactive in [18] and in test [9].
In the case of `CC1(C(=O)Nc2ccc(O)c(Cl)c2Cl)CCCCC1`, the result in [1], in test [2], in test [3], in [4], in test [5] and in [6] was inactive. Moreover, the compound was classed as inactive in [16], in test [17], in [7], in test [8], in [18] and in test [20]. For the same compound, the result in test [9], in test [14], in [10], in test [15], in test [11] and in test [12] was inactive.
